This is a sample that favours compounds with a hit; in the whole collection about 2.4% have one here.
D2 antagonist – D2 dopamine receptor (human) antagonism; P14416; HEK293 TREx D2 cells, calcium flux, dopamine EC80; inhibition, % at 10 µM; 340,000 compounds, 2% hits; in the data active = inhibition above about 30%; inactive = below that, where a call was filed; also: 0% is about no effect
Target sequence (P14416 whole entry, looked up): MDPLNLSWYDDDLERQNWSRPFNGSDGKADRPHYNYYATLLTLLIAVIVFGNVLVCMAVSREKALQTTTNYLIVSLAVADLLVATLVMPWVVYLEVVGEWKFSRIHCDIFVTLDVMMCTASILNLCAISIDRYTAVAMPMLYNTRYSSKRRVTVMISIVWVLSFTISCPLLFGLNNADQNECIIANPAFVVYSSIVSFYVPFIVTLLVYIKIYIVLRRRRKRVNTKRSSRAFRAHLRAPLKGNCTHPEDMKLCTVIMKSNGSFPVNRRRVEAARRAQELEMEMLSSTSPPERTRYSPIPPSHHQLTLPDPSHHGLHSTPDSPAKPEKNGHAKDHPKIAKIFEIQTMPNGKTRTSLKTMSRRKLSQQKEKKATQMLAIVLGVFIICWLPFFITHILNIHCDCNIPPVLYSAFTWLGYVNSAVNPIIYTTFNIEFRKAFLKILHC
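Tetracycline-induced HEK293 T-REx cells expressing D2 force-coupled to calcium signalling were dye-loaded, exposed to compound for 180 s, then challenged with an EC80 of dopamine; calcium flux was followed kinetically for a further 180 s.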
D2 PAM-1 – D2 dopamine receptor (human) potentiation; 340,000 compounds, 0.34% hits; potentiation, % at 10 µM; HEK293 T-REx D2, calcium flux, EC20 dopamine potentiation; P14416;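 active = potentiation over 3 SD above the plate norm, cut at about 30% in these data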; also: 0% is about no effect
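Calcium flux readout, no-wash dye, 1 read/s. Inducible HEK293 Trex D2 line, overnight 30 C. Compound alone 180 s (agonist flags), then EC20 dopamine, another 180 s to score potentiation.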
D2 ag-1 – activates the human D2 dopamine receptor; P14416; HEK293 T-REx D2 cells, calcium flux agonist mode; activation, % at 2 µM; 340,000 compounds, 0.53% hits; AID 485358;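 active = activation over 3 SD above normal in the single-dose calcium agonist read, cut at about 30% in these data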; also: 0% is about no effect
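Agonism scored from kinetic calcium signal (1 read/sec, 180 s) following compound pin transfer, after a 10 s baseline. Cells: HEK293 Trex line expressing inducible D2 receptor coupled to calcium, dye-loaded after overnight culture at 30 C.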
D2 PAM-2 – positive allosteric modulators of human D2 dopamine receptor; potentiation, % (concentration not given with the values); 360,000 compounds, 0.23% hits; DiscoveRx D2 beta-arrestin cells, luminescence, 90 min; 100% = 57 uM dopamine signal; P14416; in the data active = potentiation above about 50%; inconclusive = mostly about 30% to 49%
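D2 cells co-treated with compound plus 50 nM dopamine (EC20) for 90 min at 37 deg C to detect potentiation. Beta-arrestin recruitment was read as enzyme-fragment luminescence after 1 h at ambient temperature. Full response was set by 57 uM dopamine.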
D2 ag-2 – human D2 receptor agonism in beta-arrestin assay. DiscoveRx PathHunter D2 beta-arrestin, luminescence, 90 min; 100% = 57 uM dopamine signal. P14416. activation, % (no concentration beside the values). AID 624465. 360,000 compounds, 0.084% hits; in the data active = activation above about 40%; inconclusive = between about 15% and that limit
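DiscoveRx PathHunter D2 beta-arrestin cells (2,100/well) attached overnight, then compound-stimulated 90 min at 37 C in HBSS/10 mM HEPES/0.1% Tween-20 buffer; beta-galactosidase complementation read by luminescence after 1 h at ambient temperature. Dopamine 57 uM final (EC100) as control.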
Active calls of the source: *; ? = inconclusive; . = no result shown; ! = a repeat was not active.

SMILES	D2 antagonist	D2 PAM-1	D2 ag-1	D2 PAM-2	D2 ag-2
CN1CCC(=C2c3ccccc3CCc3sccc32)CC1	86*	-26	1	-36	-8
O=c1c2ccccc2nc(-c2ccco2)n1Cc1ccccc1	24	22	-1	-9	-3
Cc1ccccc1C(=O)NC1CC2CCCC(C1)N2Cc1ccc(Cl)cc1 (configuration not stated)	76*	-23	1	-27	-7
CCN1CCN(C(=O)c2ccc3c(c2)N(Cc2ccccc2)C(=O)c2ccccc2S3(=O)=O)CC1	40*	-23	0	-13	-2
COc1cccc(NC(=O)C(CCSC)NC(=O)C2CCC(C)CC2)c1 (configuration not stated)	.	-6	0	.	.
O=C(CSCc1ccccc1Br)N/N=C/c1ccc2c(c1)OCO2	5	18	0	6	-1
CCN(C(=O)COC(=O)c1cc(=O)[nH]c2ccccc12)c1c(N)n(Cc2ccccc2)c(=O)[nH]c1=O	.	.	.	-4	-4
COc1ccccc1N1CCN(C(=O)c2cc3c(=O)n(Cc4cccnc4)ccc3nc2C)CC1	.	-9	-1	.	.
O=C(NC(=S)N1CCN(c2ccc([N+](=O)[O-])cc2)CC1)c1ccccc1	31*	-3	0	-2	3
OCCNCCOc1ccccc1-c1ccccc1	66*	-10	3	-24	2
O=C(Nc1nc2ccccc2s1)c1cccc(S(=O)(=O)N2CCc3ccccc32)c1	.	.	.	-1	-2
Cc1ccc(OCc2nnc(SCC(=O)N3c4ccccc4Sc4ccc(Cl)cc43)o2)cc1	-7	-7	2	50*	15
COc1ccc(Nc2nc(N)nc(CSc3nnc(N)s3)n2)cc1	38*	-7	-1	-5	1
CCCCN1CC(c2nc3ccccc3n2CCCCOc2cccc(C)c2C)CC1=O (configuration not stated)	.	2	1	.	.
CCc1c(C)c2cc3c(c(C)c2oc1=O)OCN(CCc1ccccc1F)C3	.	12	-1	.	.
CN(C)c1ccc(C(CNC(=O)c2ccc(C(C)(C)C)cc2)N2CCOCC2)cc1 (configuration not stated)	.	-5	.	.	.
COc1ccccc1N1CCN(C2CCCN(S(=O)(=O)c3ccc(C)cc3)C2)CC1 (configuration not stated)	66*	-19	1	-52	-4
CCOC(=O)C1CCN(c2nc3c(S(=O)(=O)c4ccccc4)nnn3c3ccsc23)CC1	.	4	.	.	.
CCc1ccc(N(CC(=O)NC(C)(C)CC)C(=O)CCC(=O)Nc2nccs2)cc1	0	-10	0	-4	-5
CC(C)(C)c1ccccc1OCCCCCNCCO	50*	-30	1	-16	-5
O=C(Cc1cccs1)NCc1ccncc1	58*	3	-1	1	-5
CCC(C(=O)OCC(=O)C1(O)CCC2C3CCC4=CC(=O)CCC4(C)C3C(O)CC21C)C(C)C (configuration not stated)	.	.	.	56*	9
C=CCc1cccc(/C=N/NC(=O)C[n+]2ccccc2)c1O	53*	-20	0	-12	10
Cn1c(CN2CCCC2)nc2cc(NC(=O)COc3ccc(Cl)cc3)ccc21	41*	-22	0	-28	0
CCOC(=O)c1cc(S(=O)(=O)N2CCN(c3ccc(F)cc3)CC2)[nH]n1	.	-2	1	.	.
SMILES	D2 antagonist	D2 PAM-1	D2 ag-1	D2 PAM-2	D2 ag-2
COc1ccc(Br)cc1CNC(=O)CN1C(=O)c2cccnc2Oc2ccc(C)cc21	.	-22	0	.	.
COCCn1c(SCC(=O)c2ccc(F)cc2)nnc1C(C)C	13	11	-1	-17	-3
COC(CNS(=O)(=O)c1ccc(Cl)cc1)c1ccccc1 (configuration not stated)	4	-11	-2	-5	3
COc1ccc(OCCCN2CCc3ccccc3C2)cc1	72*	-13	0	-26	-1
CC1(C)CC(N(Cc2ccco2)C(=O)Cc2ccccc2)CCO1 (configuration not stated)	-14	-6	0	-21	2
O=C(CSc1nc(C2CC2)nc2ccccc12)N1c2ccccc2Sc2ccc(C(F)(F)F)cc21	4	-9	1	60*	4
Cc1cc(C)cc(Nc2cc(C(=O)NC3CCC(C)CC3)c3ccccc3n2)c1 (configuration not stated)	.	0	0	.	.
Cc1nn(-c2ccccn2)c2c1C(=O)C(Br)CC2 (configuration not stated)	-2	0	1	54*	?
Cc1ccc(N2C(=O)c3cccc4c(N)ccc(c34)C2=O)c2cccnc12	-13	-13	84*	-8	-1
CCOc1ccc(-c2nnc3n2N=C(c2ccc(OC)cc2)CS3)cc1	19	9	1	-2	1
Cc1oc2c(CN3CCC(C)CC3)c(O)ccc2c(=O)c1-c1ccccc1	44*	-4	-1	-11	-4
Cc1nn(C)c(C)c1S(=O)(=O)N1CCC(C(=O)NC2CCCCCC2)CC1	33*	1	1	-6	0
CC(=O)N1CCCc2cc(S(=O)(=O)NC(C(=O)NCc3ccc(C)cc3)C(C)C)ccc21 (configuration not stated)	-4	46*	1	-8	-3
COc1ccccc1NC(=O)CSCc1cc(=O)c2cccc(Cl)c2[nH]1	.	3	1	.	.
COc1ccc(C)cc1NC(=O)C(NCC(O)c1ccccc1)c1ccccc1 (configuration not stated)	33*	-14	0	-7	-3
O=Cc1ccc(-c2cccs2)s1	.	.	.	-19	-1
Cc1cc(-c2ccc(C)c(S(=O)(=O)NCCCN3CCCCCC3)c2)on1	34*	-11	-2	-38	-5
Cc1ccccc1C(=O)N1CCC(C(=O)N(CC(C)C)c2c(N)n(CC(C)C)c(=O)[nH]c2=O)CC1	-24	7	0	-1	-1
O=C(Oc1cccc2ccccc12)c1ccncc1	34*	-3	0	2	-1
O=C(CSc1nc2ccsc2c(=O)n1-c1ccc(Br)cc1)NCc1ccc(Cl)cc1	.	.	1	.	.
CCN(C1CCCCC1)S(=O)(=O)c1ccc(S(=O)(=O)N2CCN(CCC#N)CC2)cc1	38*	-13	0	-4	-1
CCOc1ccc(CNC(=O)c2cccn2-c2nnc(N3CCCCC3)s2)cc1OC	.	13	0	.	.
COc1ccc(Cl)cc1C(=O)NCCCN1CCOCC1	-14	-3	0	-11	1
Clc1ccc(OCCOCCN2CCCCC2)c(Br)c1	77*	-25	1	6	1
c1ccc(CN2CCN(Cc3cn4cccnc4n3)CC2)cc1	9	-10	1	-10	3
COc1ccc(NC(=O)CCc2nnc3ccc(N4CCC(C)CC4)nn23)cc1	-6	-3	1	-4	-1
